The list is not random: actives were taken first. Their share in the collection is about 3.4%.
HTT aggregate – qHTS Multiplex Assay to Identify Dual Action Probes in a Cell Model of Huntington: Aggregate Formation (GFP); PC12 HttQ103-GFP aggregates, Acumen cytometry, 40 h; Potency, µM (titrated, usually from 46.1 µM), hits mostly inhibitors; actives 1.1% (n = 220,000); AID 1688, 2009; also: nearly all actives have a fitted effect of over 60% in size
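PC12 cells with ecdysone-inducible HTT exon1 Q103-GFP, induced by 100 nM tebufenozide, given compounds in a concentration series. GFP aggregates (1–25 um, 6 SD above background) counted in lysates by laser-scanning cytometry, 488 nm excitation.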
PNC inhibitor – High Content Assay for Compounds that inhibit the Assembly of the Perinucleolar Compartment | PC3M PTB-GFP, PNC prevalence imaging, 16 h; hits give low values | activity change (PNC), negative = inhibition, % at 10 µM | actives 3.1% (n = 140,000) | AID 2417, 2010;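 active = readout at or below -70, meaning at least 70% loss of cells showing the perinucleolar compartment, a nuclear body marking cancer cells; inconclusive = readout between -30 and a set limit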
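Read-out is percentage of cells bearing a perinucleolar compartment, from automated 20x imaging of fixed, Hoechst-stained PC3M PTB-GFP cells. Cells were seeded 4 h, then exposed 16 h to compound (23 nl of library stock) in duplicate plates.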
HTT cytoprotect – qHTS Multiplex Assay to Identify Dual Action Probes in a Cell Model of Huntington: Cytoprotection (ATP); PC12 HTT-Q103 induced, cytoprotection, ATP luminescence, 40 h; Potency, µM (highest dose often 56.4 µM), hits mostly activators; actives 0.14% (n = 230,000); also: nearly all actives have a fitted effect of over 45% in size
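Quantitative HTS on tebufenozide-induced (100 nM) PC12 cells expressing HTTQ103 exon 1–GFP; compounds tested as a concentration series; survival measured via cellular ATP.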
IMPase Li inh – qHTS Assay for Identifying the Cell-Membrane Permeable IMPase Inhibitors: Potentiation with Lithium | CHO-M1 cells, IP1 TR-FRET (IP-One), carbachol + lithium | Potency, µM (top dose mostly 59.4 µM), usual class: inhibitors | actives 0.35% (n = 210,000) | AID 1457, 2008;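 also: IP1 builds up when IMPase is blocked and the TR-FRET signal falls; nearly all actives have a fitted effect of over 50% in size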
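CHO cells stably expressing M1 receptor (2000/well) were cultured 16–30 h, then exposed to compounds with a small lithium addition for 30 min at 37C. IP1 was measured by TR-FRET competition; AC50 from Hill fits.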
IMPase cell inh – qHTS Assay for Identifying the Cell-Membrane Permeable IMPase Inhibitors | AID 901, 2007 | inhibition (IP1 accumulation), % at 46.1 µM | Inositol monophosphatase 1 (Rattus norvegicus), P97697 | CHO-M1 cells, IP1 accumulation, HTRF TR-FRET ratio | 120,000 tested, under 10 active; active = well fitted curve in the direction sought with a large enough effect in the signal ratio, not every such curve was filed as active; inconclusive = small, poorly fitted or top-dose-only effect, or a change in a side signal; inactive = no such curve, though single readings can be large or run the other way; the % refers to the signal ratio;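 also: cells stimulated with carbachol in lithium chloride buffer; higher means more IMPase inhibition seen as more IP1 and lower FRET ratio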
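Cellular IMPase inhibition is scored as a rise in cytosolic IP1, detected by competitive TR-FRET between d2-labelled IP1 and a europium anti-IP1 antibody. M1-expressing CHO cells were stimulated with carbachol for 30 min at 37C, with lithium (50 mM LiCl) present in the buffer.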
NPSR antag – qHTS Assay for Antagonists of the Neuropeptide S Receptor: cAMP Signal Transduction; Q6W5P4; CHO-NPSR cells, cAMP TR-FRET, antagonist mode; Potency, µM (doses to about 38.3 µM), most hits filed as inhibitors; actives 1% (n = 220,000); AID 1461, 2008; also: nearly all actives have a fitted effect of over 50% in size
Target sequence (Q6W5P4 whole entry, looked up): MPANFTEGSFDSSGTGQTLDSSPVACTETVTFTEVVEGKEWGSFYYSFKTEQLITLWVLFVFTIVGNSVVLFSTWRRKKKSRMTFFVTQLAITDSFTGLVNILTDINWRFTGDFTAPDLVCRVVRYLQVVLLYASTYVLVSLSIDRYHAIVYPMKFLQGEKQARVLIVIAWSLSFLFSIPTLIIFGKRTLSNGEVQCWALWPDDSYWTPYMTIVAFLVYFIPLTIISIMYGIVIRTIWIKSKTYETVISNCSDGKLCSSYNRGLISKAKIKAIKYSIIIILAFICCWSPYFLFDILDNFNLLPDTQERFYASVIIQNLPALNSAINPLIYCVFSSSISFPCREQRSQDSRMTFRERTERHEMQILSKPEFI
A number is an active result; . = inactive; ? = inconclusive; / = no result given; [ ] = dose if it differs, or a comment. Unless noted, calls follow the shape of the dose curve; as a rule, active = well fitted curve in the direction sought with a large enough effect; inconclusive = small, poorly fitted or top-dose-only effect, or another doubt; inactive = no such curve, though single readings can be large; an effect the other way counts as inactive or inconclusive.

SMILES	HTT aggregate	PNC inhibitor	HTT cytoprotect	IMPase Li inh	IMPase cell inh	NPSR antag
O=C(CSc1ncn(-c2ccccc2)n1)Nc1ccc2c(c1)OCO2	.	.	.[0.074 µM]	/	.	.
CCCc1cc(=O)n2[nH]c(-c3ccccc3)cc2n1	.	-100	.[10 µM]	.	.	.
CCN(CC)c1ncnc2ccc(Br)cc12	13µM	?	.	25µM	.	.
N#Cc1c(Sc2ncc(C(F)(F)F)cc2Cl)nsc1C/C=N\OCc1ccccc1Br	.	.	.[10 µM]	.	.	10µM
C=C1CC[C@@H]2[C@](C)(CC[C@@H](O)[C@]2(C)CO)[C@@H]1C/C=C1/C(=O)OC[C@H]1O	/	/	40µM	/	/	/
Nc1nc(C2CC(=O)OC23CCCCC3)cs1 (stereo not drawn)	.	-119	.[10 µM]	.	.	.
Cc1[nH]c2c(Cl)cccc2c1CCNC(=O)C1CCCCC1C(=O)OCC(F)(F)F (stereo not drawn)	.	-119	.[10 µM]	.	.	.
Cc1sc2nc(SC3CCOC3=O)n(Cc3ccccc3)c(=O)c2c1C (stereo not drawn)	.	/	.[10 µM]	.	/	.
C=C(C)Cn1c(SCC(=O)N/N=C/c2c(O)ccc3ccccc23)nc2ccccc2c1=O	?	-121	.[10 µM]	.	/	.
CCOC(=O)C1CCCN(C(=O)c2ccc(Cl)cc2)C1 (stereo not drawn)	.[9.22 µM]	/	.	.	/	.
COCCn1nc2cc(C(=O)NCC34CC5CC(CC(C5)C3)C4)ccc2c1OC	.	.	.	.	.	.
CC1(C)CC2CC(C)(CN2C(=O)COC(=O)Cn2[nH]c(=O)c3ccccc3c2=O)C1 (stereo not drawn)	.[9.22 µM]	-88	.	.	.	.
CC1(C)CC(=O)C(CC(=O)Nc2ccc(S(N)(=O)=O)cc2)=C(O)C1	.	-90	.[10 µM]	.	.	.
COc1cccc(NC(=S)NNC(=O)c2ccccc2OC(F)F)c1	?	.	.	.	.	.
CCN(CC)c1ccc2cc(-c3nnc(-c4ccccc4)o3)c(=O)oc2c1	7.1µM	-100	.[10 µM]	.	.	.
O=C(Nc1nc(-c2cccs2)c(C(=O)C(F)(F)F)s1)c1ccccc1	10µM	.	/	.	/	.
COc1ccccc1NS(=O)(=O)c1cc(N2Cc3ccccc3C2=N)ccc1N1CCOCC1	.	/	.	.	/	2.51µM
O=C(CSc1nc(-c2ccco2)cc(C(F)(F)F)n1)Nc1ccccc1C(F)(F)F	?	.	3.2µM	.	.	.
COc1ccc(C(=O)N/C(=C\c2cn(C)c3ccccc23)C(=O)OCCN(C)C)cc1	.[9.22 µM]	/	.[10 µM]	/	/	.
O=S(=O)(c1ccccc1)n1ccc2ccccc21	11.2µM	.	.	.	.	.[7.67 µM]
COCCN1C(=O)c2ccccc2C(C(=O)N2CCN(c3ccccn3)CC2)C1c1ccc(F)cc1 (stereo not drawn)	.	-100	.[10 µM]	.	.	.
O=C(CC1(O)C(=O)N(CCc2ccccc2)c2ccc(Br)cc21)c1ccccc1O (stereo not drawn)	/	/	/	/	.	/
Cc1ccc2c(c1)C(=O)N(CCCCO)C2=O	.	.	.[10 µM]	.	/	.
NC(C(=O)O)c1ccc(P(=O)(O)O)cc1 (stereo not drawn)	/	/	.	.	/	/
Nc1c(-c2ccccc2)nc(Cl)nc1-c1ccccc1	.	.	.	?	.	.
SMILES	HTT aggregate	PNC inhibitor	HTT cytoprotect	IMPase Li inh	IMPase cell inh	NPSR antag
C=CC1=C2C=C(C3CC3)N(CCN3CCOCC3)C=C2C(=O)C(C)(OC(=O)c2ccco2)C1=O (stereo not drawn)	/	/	.[10 µM]	.	/	/
CNC(=O)CS(=O)CC(=O)Nc1cc(OCCOC)c(Cl)cc1Cl (stereo not drawn)	.[9.22 µM]	/	.[10 µM]	.	/	.
O=C(NCc1nc2ccccc2[nH]1)c1ccco1	.	-98	.[0.074 µM]	.	.	.
Cc1ccc(-n2c(=O)[nH]c3c(oc4ccccc43)c2=O)cc1	?	/	.	.	/	.
Cc1cc(=O)[nH]c(SCCCOc2ccccc2Cl)n1	?	.	.	.	.	.
C#CCOCCOCCOCCNc1nc(N2CCN(C(=O)[C@H](CCC(=O)O)n3cc(C(N)CO)nn3)CC2)nc(N2CCN(C(=O)[C@H](CCC(=O)O)n3cc(C(N)CC(C)C)nn3)CC2)n1 (stereo partly drawn)	.[9.22 µM]	/	.[10 µM]	/	/	.
